# Experimental data: the supplement of paper PMC8728848
# This is one part of a sample in which the strongest signals are shown more often than they occur.
# B1: SLLPI (Homo sapiens), Q8IXA5 (protein)
# chain: MVSALRGAPLIRVHSSPVSSPSVSGPRRLVSCLSSQSSALSQSGGGSTSAAGIEARSRALRRRWCPAGIMLLALVCLLSCLLPSSEAKLYGRCELARVLHDFGLDGYRGYSLADWVCLAYFTSGFNAAALDYEADGSTNNGIFQINSRRWCSNLTPNVPNVCRMYCSDLLNPNLKDTVICAMKITQEPQGLGYWEAWRHHCQGKDLTEWVDGCDF
# B2: Factor H (Homo sapiens), P08603 (protein)
# chain: MRLLAKIICLMLWAICVAEDCNELPPRRNTEILTGSWSDQTYPEGTQAIYKCRPGYRSLGNVIMVCRKGEWVALNPLRKCQKRPCGHPGDTPFGTFTLTGGNVFEYGVKAVYTCNEGYQLLGEINYRECDTDGWTNDIPICEVVKCLPVTAPENGKIVSSAMEPDREYHFGQAVRFVCNSGYKIEGDEEMHCSDDGFWSKEKPKCVEISCKSPDVINGSPISQKIIYKENERFQYKCNMGYEYSERGDAVCTESGWRPLPSCEEKSCDNPYIPNGDYSPLRIKHRTGDEITYQCRNGFYPATRGNTAKCTSTGWIPAPRCTLKPCDYPDIKHGGLYHENMRRPYFPVAVGKYYSYYCDEHFETPSGSYWDHIHCTQDGWSPAVPCLRKCYFPYLENGYNQNYGRKFVQGKSIDVACHPGYALPKAQTTVTCMENGWSPTPRCIRVKTCSKSSIDIENGFISESQYTYALKEKAKYQCKLGYVTADGETSGSITCGKDGWSAQPTCIKSCDIPVFMNARTKNDFTWFKLNDTLDYECHDGYESNTGSTTGSIVCGYNGWSDLPICYERECELPKIDVHLVPDRKKDQYKVGEVLKFSCKPGFTIVGPNSVQCYHFGLSPDLPICKEQVQSCGPPPELLNGNVKEKTKEEYGHSEVVEYYCNPRFLMKGPNKIQCVDGEWTTLPVCIVEESTCGDIPELEHGWAQLSSPPYYYGDSVEFNCSESFTMIGHRSITCIHGVWTQLPQCVAIDKLKKCKSSNLIILEEHLKNKKEFDHNSNIRYRCRGKEGWIHTVCINGRWDPEVNCSMAQIQLCPPPPQIPNSHNMTTTLNYRDGEKVSVLCQENYLIQEGEEITCKDGRWQSIPLCVEKIPCSQPPQIEHGTINSSRSSQESYAHGTKLSYTCEGGFRISEENETTCYMGKWSSPPQCEGLPCKSPPEISHGVVAHMSDSYQYGEEVTYKCFEGFGIDGPAIAKCLGEKWSHPPSCIKTDCLSLPSFENAIPMGEKKDVYKAGEQVTYTCATYYKMDGASNVTCINSRWTGRPTCRDTSCVNPPTVQNAYIVSRQMSKYPSGERVRYQCRSPYEMFGDEEVMCLNGNWTEPPQCKDSTGKCGPPPPIDNGDITSFPLSVYAPASSVEYQCQNLYQLEGNKRITCRNGQWSEPPKCLHPCVISREIMENYNIALRWTAKQKLYSRTGESVEFVCKRGYRLSSRSHTLRTTCWDGKLEYPTCAKR
# Columns and labels:
# Test in all cases: glycan array binding signal (z-score within array); higher = stronger binding
# Settings in all cases: glycan notation: IUPAC condensed, linker removed
# [1] = molecular target: Fuc(a1-2)Gal(b1-3)GalNAc(b1-3)Gal
# Outline: (§1)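 The Consortium for Functional Glycomics database supplied 3228 glycan arrays, of which those lacking an available protein sequence were dropped. The binding signal, a within-array Z-score, was averaged across arrays of the same protein sequence and across linkers. Negative scores can be read as non-binding.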
# Fuc(a1-2)Gal(b1-3)GlcNAc = molecular target: Fuc(a1-2)Gal(b1-3)GlcNAc
# Outline: as §1
# Fuc(a1-2)Gal(b1-4)Glc = molecular target: Fuc(a1-2)Gal(b1-4)Glc
# Outline: as §1
# [2] = molecular target: Fuc(a1-2)Gal(b1-4)GlcNAc(b1-3)Gal(b1-4)GlcNAc
# Outline: as §1
# [3] = molecular target: Fuc(a1-2)Gal6S(b1-4)GlcNAc
# Outline: as §1
# Fuc(b1-3)GlcNAc = molecular target: Fuc(b1-3)GlcNAc
# Outline: as §1
# [4] = molecular target: Gal(a1-3)[Gal(a1-4)]Gal(b1-4)GlcNAc
# Outline: as §1
# [5] = molecular target: Gal(b1-3)GalNAc(b1-4)Gal(b1-4)Glc
# Outline: as §1
# [6] = molecular target: Gal(b1-3)GlcNAc(b1-2)Man(a1-3)[Gal(b1-3)GlcNAc(b1-2)Man(a1-6)]Man(b1-4)GlcNAc(b1-4)GlcNAc
# Outline: as §1
# [7] = molecular target: Gal(b1-3)GlcNAc(b1-3)Gal(b1-4)Glc
# Outline: as §1
# [8] = molecular target: Gal(b1-4)GalNAc(a1-3)[Fuc(a1-2)]Gal(b1-4)GlcNAc
# Outline: as §1
# [9] = molecular target: Gal(b1-4)GlcNAc(b1-3)Gal(b1-3)GlcNAc
# Outline: as §1
# [10] = molecular target: Gal3S(b1-3)[Fuc(a1-4)]GlcNAc
# Outline: as §1
# Gal6S(b1-4)Glc6S = molecular target: Gal6S(b1-4)Glc6S
# Outline: as §1
# GalNAc(a1-3)Gal = molecular target: GalNAc(a1-3)Gal
# Outline: as §1
# GlcA(b1-3)GlcNAc = molecular target: GlcA(b1-3)GlcNAc
# Outline: as §1
# GlcA(b1-6)Gal = molecular target: GlcA(b1-6)Gal
# Outline: as §1
# [11] = molecular target: GlcNAc(b1-2)Gal(b1-3)GalNAc
# Outline: as §1
# GlcNAc(b1-3)Gal = molecular target: GlcNAc(b1-3)Gal
# Outline: as §1
# GlcNAc(b1-3)Gal(b1-4)Glc = molecular target: GlcNAc(b1-3)Gal(b1-4)Glc
# Outline: as §1
# [12] = molecular target: Man(a1-2)Man(a1-2)Man(a1-3)Man
# Outline: as §1
# [13] = molecular target: Man(a1-3)[Man(a1-6)]Man(a1-6)[Man(a1-2)Man(a1-3)]Man(b1-4)GlcNAc(b1-4)GlcNAc
# Outline: as §1
# [14] = molecular target: Neu5Ac(a2-3)Gal(b1-4)GlcNAc(b1-2)Man(a1-3)[GlcNAc(b1-2)Man(b1-4)GlcNAc(b1-2)Man(a1-6)]Man(b1-4)GlcNAc(b1-4)GlcNAc
# Outline: as §1
# [15] = molecular target: Neu5Ac(a2-3)Gal(b1-4)[Fuc(a1-3)]GlcNAc(b1-3)Gal(b1-4)GlcNAc
# Outline: as §1
# [16] = molecular target: Neu5Ac(a2-3)Gal(b1-4)[Fuc(a1-3)]GlcNAc(b1-3)Gal(b1-4)[Fuc(a1-3)]GlcNAc(b1-3)Gal(b1-4)[Fuc(a1-3)]GlcNAc
# Outline: as §1
# [17] = molecular target: Neu5Gc(a2-3)Gal(b1-4)GlcNAc
# Outline: as §1
# [18] = molecular target: Neu5Gc(a2-6)Gal(b1-4)GlcNAc
# Outline: as §1
# [19] = molecular target: Fuc(a1-2)Gal(b1-3)GalNAc(b1-3)Gal(a1-4)Gal(b1-4)Glc
# Outline: as §1
# Fuc(a1-2)Gal(b1-4)GlcNAc = molecular target: Fuc(a1-2)Gal(b1-4)GlcNAc
# Outline: as §1
# Fuc(a1-2)[Gal(a1-3)]Gal = molecular target: Fuc(a1-2)[Gal(a1-3)]Gal
# Outline: as §1
# [20] = molecular target: Fuc(a1-2)[GalNAc(b1-3)]Gal
# Outline: as §1
# [21] = molecular target: Fuc(a1-3)[Gal(b1-4)]Glc6S
# Outline: as §1
# Gal(a1-4)Gal(b1-4)GlcNAc = molecular target: Gal(a1-4)Gal(b1-4)GlcNAc
# Outline: as §1
# [22] = molecular target: Gal(b1-3)[GlcNAc(b1-6)]GalNAc
# Outline: as §1
# [23] = molecular target: Gal(b1-4)GlcNAc(b1-3)Gal(b1-4)Glc
# Outline: as §1
# [24] = molecular target: Gal(b1-4)GlcNAc(b1-3)[Gal(b1-4)GlcNAc(b1-6)]Gal(b1-4)GlcNAc
# Outline: as §1
# [25] = molecular target: Gal(b1-4)GlcNAc(b1-6)Gal(b1-4)GlcNAc
# Outline: as §1
# [26] = molecular target: Gal(b1-4)GlcNAc(b1-6)[Gal(b1-3)]GalNAc
# Outline: as §1
# Gal3S4S(b1-4)GlcNAc = molecular target: Gal3S4S(b1-4)GlcNAc
# Outline: as §1
# Gal3S6S(b1-4)GlcNAc6S = molecular target: Gal3S6S(b1-4)GlcNAc6S
# Outline: as §1
# [27] = molecular target: GlcNAc(a1-3)Gal(b1-4)GlcNAc
# Outline: as §1
# GlcNAc(b1-3)Man = molecular target: GlcNAc(b1-3)Man
# Outline: as §1
# [28] = molecular target: GlcNAc(b1-3)[GlcNAc(b1-6)]GalNAc
# Outline: as §1
# [29] = molecular target: GlcNAc(b1-4)Gal(b1-4)GlcNAc
# Outline: as §1
# [30] = molecular target: GlcNAc(b1-4)GlcNAc(b1-4)GlcNAc(b1-4)GlcNAc(b1-4)GlcNAc(b1-4)GlcNAc
# Outline: as §1
# Kdn(a2-3)Gal(b1-3)GlcNAc = molecular target: Kdn(a2-3)Gal(b1-3)GlcNAc
# Outline: as §1
# [31] = molecular target: Man(a1-2)Man(a1-3)[Man(a1-2)Man(a1-6)]Man
# Outline: as §1
# Man(b1-4)GlcNAc = molecular target: Man(b1-4)GlcNAc
# Outline: as §1
# [32] = molecular target: Neu5Ac(a2-3)Gal(b1-3)GalNAc6S
# Outline: as §1
# [33] = molecular target: Neu5Ac(a2-3)Gal(b1-4)GlcNAc(b1-2)Man(a1-3)[Neu5Ac(a2-6)Gal(b1-4)GlcNAc(b1-2)Man(a1-6)]Man(b1-4)GlcNAc(b1-4)GlcNAc
# Outline: as §1
# [34] = molecular target: Neu5Ac(a2-6)Gal(b1-4)GlcNAc(b1-2)Man(a1-3)[Neu5Ac(a2-6)Gal(b1-4)GlcNAc(b1-2)Man(a1-6)]Man(b1-4)GlcNAc(b1-4)GlcNAc
# Outline: as §1
# Neu5Gc(a2-3)Gal(b1-4)Glc = molecular target: Neu5Gc(a2-3)Gal(b1-4)Glc
# Outline: as §1
# Neu5Gc(a2-6)GalNAc = molecular target: Neu5Gc(a2-6)GalNAc
# Outline: as §1
binder,measurement,setting,value
B1,glycan array binding signal (z-score),[1],1.93
same,glycan array binding signal (z-score),Fuc(a1-2)Gal(b1-3)GlcNAc,-0.188
same,glycan array binding signal (z-score),Fuc(a1-2)Gal(b1-4)Glc,0.145
same,glycan array binding signal (z-score),[2],0.263
same,glycan array binding signal (z-score),[3],0.21
same,glycan array binding signal (z-score),Fuc(b1-3)GlcNAc,-0.512
same,glycan array binding signal (z-score),[4],0.947
same,glycan array binding signal (z-score),[5],-0.063
same,glycan array binding signal (z-score),[6],0.777
same,glycan array binding signal (z-score),[7],0.044
same,glycan array binding signal (z-score),[8],-0.332
same,glycan array binding signal (z-score),[9],-0.37
same,glycan array binding signal (z-score),[10],-0.205
same,glycan array binding signal (z-score),Gal6S(b1-4)Glc6S,1.85
same,glycan array binding signal (z-score),GalNAc(a1-3)Gal,1.65
same,glycan array binding signal (z-score),GlcA(b1-3)GlcNAc,0.16
same,glycan array binding signal (z-score),GlcA(b1-6)Gal,-0.073
same,glycan array binding signal (z-score),[11],-0.634
same,glycan array binding signal (z-score),GlcNAc(b1-3)Gal,0.2
same,glycan array binding signal (z-score),GlcNAc(b1-3)Gal(b1-4)Glc,0.579
same,glycan array binding signal (z-score),[12],3.65
same,glycan array binding signal (z-score),[13],1.02
same,glycan array binding signal (z-score),[14],4.44
same,glycan array binding signal (z-score),[15],0.654
same,glycan array binding signal (z-score),[16],0.311
same,glycan array binding signal (z-score),[17],-0.286
same,glycan array binding signal (z-score),[18],-0.251
B2,glycan array binding signal (z-score),[1],3.46
same,glycan array binding signal (z-score),[19],0.586
same,glycan array binding signal (z-score),Fuc(a1-2)Gal(b1-4)GlcNAc,3.15
same,glycan array binding signal (z-score),Fuc(a1-2)[Gal(a1-3)]Gal,-0.294
same,glycan array binding signal (z-score),[20],3.61
same,glycan array binding signal (z-score),[21],-0.418
same,glycan array binding signal (z-score),[4],-0.355
same,glycan array binding signal (z-score),Gal(a1-4)Gal(b1-4)GlcNAc,-0.467
same,glycan array binding signal (z-score),[22],-0.403
same,glycan array binding signal (z-score),[23],-0.248
same,glycan array binding signal (z-score),[24],-0.173
same,glycan array binding signal (z-score),[25],-0.316
same,glycan array binding signal (z-score),[26],-0.537
same,glycan array binding signal (z-score),Gal3S4S(b1-4)GlcNAc,-0.168
same,glycan array binding signal (z-score),Gal3S6S(b1-4)GlcNAc6S,11.8
same,glycan array binding signal (z-score),Gal6S(b1-4)Glc6S,0.498
same,glycan array binding signal (z-score),[27],-0.015
same,glycan array binding signal (z-score),GlcNAc(b1-3)Man,2.51
same,glycan array binding signal (z-score),[28],1
same,glycan array binding signal (z-score),[29],0.172
same,glycan array binding signal (z-score),[30],-0.101
same,glycan array binding signal (z-score),Kdn(a2-3)Gal(b1-3)GlcNAc,1.99
same,glycan array binding signal (z-score),[31],0.253
same,glycan array binding signal (z-score),Man(b1-4)GlcNAc,-0.282
same,glycan array binding signal (z-score),[32],-0.221
same,glycan array binding signal (z-score),[33],0.231
same,glycan array binding signal (z-score),[34],-0.439
same,glycan array binding signal (z-score),Neu5Gc(a2-3)Gal(b1-4)Glc,-0.053
same,glycan array binding signal (z-score),Neu5Gc(a2-6)GalNAc,-0.411
